Data on 99 molecules can be found in PubChem BioAssay AID631 (The Scripps Research Institute Molecular Screening Center, 2007).

The campaign covered roughly 200,000 compounds. About 810 (0.41%) were called active. What follows is part of a selection rich in actives, with near analogues and random picks from the rest. Values without a mark were called inactive. Rule as the data show it: active = activation above about 19%; inactive = the rest.

Peroxisome proliferator-activated receptor gamma (Homo sapiens), sequence (P37231 whole entry, looked up): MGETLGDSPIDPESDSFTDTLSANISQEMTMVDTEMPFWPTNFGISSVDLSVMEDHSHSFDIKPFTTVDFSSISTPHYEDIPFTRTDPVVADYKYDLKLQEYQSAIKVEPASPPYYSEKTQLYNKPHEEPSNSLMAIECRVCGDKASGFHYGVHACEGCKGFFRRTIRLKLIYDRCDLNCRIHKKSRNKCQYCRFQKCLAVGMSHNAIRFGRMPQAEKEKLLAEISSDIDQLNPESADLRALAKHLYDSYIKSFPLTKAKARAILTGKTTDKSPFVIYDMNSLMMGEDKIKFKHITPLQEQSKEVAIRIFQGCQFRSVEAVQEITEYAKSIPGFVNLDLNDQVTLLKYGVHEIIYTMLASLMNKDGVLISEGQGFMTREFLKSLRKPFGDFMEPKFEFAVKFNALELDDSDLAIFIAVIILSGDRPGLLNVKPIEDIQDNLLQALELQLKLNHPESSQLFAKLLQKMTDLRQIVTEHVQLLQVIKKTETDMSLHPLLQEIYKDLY

The experiment has as its target Peroxisome proliferator-activated receptor gamma (Homo sapiens) (UniProt P37231). Nature of the experiment: PPARgamma agonists recruiting SRC-1 coactivator, primary screen, biochemical (AID 631).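 Also: 0% = DMSO and 100% = reference agonist.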 The note with it: PPARgamma-SRC-1 coactivator recruitment biochemical assay; at 8 µM; stronger effect = higher value.
Turning to `Cn1c(=O)cc(SCC(=O)N2CCN(C(=O)c3ccco3)CC2)c2ccccc21`, the activation was 49.4% (active). For `CNS(=O)(=O)c1ccc(N2CCCC2=O)c([N+](=O)[O-])c1`, the activation is -1.5%. In the case of `O=C(NCCOc1ccccc1F)Nc1ccc(Br)cc1`, the activation is 3.6%. For the molecule `Cc1ccc(-c2csc(SCC(=O)Nc3cc(C)on3)n2)cc1`, the activation was -4%. For the molecule `Cc1cc(C)c2cc(CN(Cc3cccs3)Cc3nnnn3CC3CCCO3)c(=O)[nH]c2c1` (centres undefined), the activation was 23.5% (active). The same measure for `Cc1nc(-c2ccccc2)sc1C(=O)/C=C/c1ccccc1`: -1.9%. Take `O=C(Oc1ccc([N+](=O)[O-])cc1)c1ccc(Cl)c(S(=O)(=O)N2CCCCC2)c1`: the activation is -9.6%. The same measure for `CC(=O)Oc1ccc2c(C)c(CC(C)O)c(=O)oc2c1` (centres undefined): -0.8%. `CCSc1nc(-c2ccc(OC)cc2)cc(-c2ccc(OC)cc2)c1C#N`: the activation is -1.5%. The same measure for `Cc1cccc(-c2ncc(CN3CCC(CO)(CCCc4ccccc4)CC3)cn2)c1`: 5.8%; for `CC(=O)n1c(C=Nc2ccccc2)c(O)c2ccccc21`: 22.7% (active).

`CCOC(=O)CNC(=O)N1c2ccccc2Sc2ccccc21`: the activation is 8.4%.

As to `CCN(CCCNC(=O)CSc1cc(=O)n(C)c2cc(Cl)ccc12)Cc1ccccc1`, the activation is 55.4% (active). `CCn1c(=O)cc(SCC(=O)NCc2ccc3c(c2)OCO3)c2ccccc21`: the activation was 21.9% (active).

Consider `Cc1ccc(-c2nc(C)sc2CC(=O)O)cc1`, for which the activation was -2%. Under `Clc1ccc(N/N=C/c2cccs2)nn1` stands 4.4%; under `COc1cccc(NC(=S)NC(=O)c2c(Cl)c(C)nn2C)c1`, 30.8% (active); under `C/C(=N\NC(=O)OC(C)(C)C)c1ccc[nH]1`, -0.7%. The same measure for `COc1ccc(C(=O)OCC(=O)NCC2CCCO2)cc1[N+](=O)[O-]` (centres undefined): 15%. For `COc1cc(NC(=O)COC(=O)c2cnc(C)cn2)c(C)cc1[N+](=O)[O-]`, the activation is -1%. The same measure for `CCOC(=O)C1CCN(C(=O)CSc2cc(=O)n(C)c3ccccc23)CC1`: 49.8% (active). For the molecule `O=C(O)c1ccc(N/N=C/c2ccc3ncccc3c2)cc1`, the activation is 7.5%. Turning to `CC(Sc1cccc[n+]1[O-])C(=O)Nc1cccc(S(=O)(=O)N2CCOCC2)c1` (centres undefined), the activation is -5.3%. With `CCCNC(=O)c1c(Cl)cnn1-c1ccc(C)cc1`, the activation was -0.9%. Under `CC(=O)Nc1ccc(CN2CCN(Cc3ccc(F)c(F)c3)C(CCO)C2)cc1` (centres undefined) stands 3.4%.

For `Cc1cn(C)c(=O)n(C)c1=O`, the activation is 3.8%. Regarding `COC(=O)c1ccc(S(=O)(=O)c2ccc(C(=O)OC)s2)s1`, the activation was 26.8% (active). The same measure for `COc1cc(OC)c(C2=NOC(C(=O)Nc3c(C)n(C)n(-c4ccccc4)c3=O)C2)cc1Cl` (centres undefined): 3.3%; for `CCCCn1c(=O)c(C(C)=O)c(O)c2ccccc21`: 0.5%; for `CC(C)N(Cc1ccccc1)C(=S)Nc1ccc(OC(F)F)cc1`: -4.1%. The same measure for `CN(C)c1ccc(N/C=C/C(=O)C(F)(F)F)cc1`: 31.5% (active). As to `CC(C)C(NC(=O)C1CCC(C(C)(C)C)CC1)C(=O)NCCCN1CCCCC1` (centres undefined), the activation is 13.2%. Under `CSc1nc2nc(-c3cccc(C(F)(F)F)c3)ccn2n1` stands 3.3%. With `CCCc1nnc(NC(=O)c2cccs2)s1`, the activation was -1.6%. Turning to `O=C(Cc1ccccc1)NNS(=O)(=O)c1ccc([N+](=O)[O-])cc1`, the activation was 0.6%. Consider `Cc1cc(C)cc(C(=O)N(CCc2ccccc2)C2=CC3CCC(C2)N3C)c1` (centres undefined), for which the activation is -4.8%.

On to `COc1ccc(NC(=O)c2ccccc2CC[N+](=O)[O-])cc1`, for which the activation is 3.6%.

In the case of `COc1cccc(NC(=S)NCc2ccccn2)c1`, the activation is 2.4%.

Consider `CCOC(=O)CC(=O)CSc1nc(-c2ccccc2)cc(-c2ccc(Cl)cc2)c1C#N`, for which the activation is 22.2% (active). With `Cc1cccc(C)c1NC(=O)C1(C)c2cccc[n+]2CC(=O)N1Cc1cccs1` (centres undefined), the activation is -2.9%.

In the case of `CCN(CC)CCCNC(=O)c1cc(-c2cccc(Cl)c2)on1`, the activation was 3.6%. Under `Cn1c(SCC(=O)Nc2ccc(Br)cc2F)nnc1-c1ccco1` stands 0.1%. Regarding `O=C(C1CCN(S(=O)(=O)c2cccs2)CC1)N1CCCCCC1`, the activation was -1.2%.

`OCC1(CCc2ccccc2)CCN(Cc2ccc3nsnc3c2)CC1`: the activation was 35.7% (active).

`Cc1cccc2cc(C#N)c(N3CCCC3)nc12`: the activation is 7.6%. Under `COc1cccc(CNC(=O)CCC2CCCN(C(=O)c3ccoc3C)C2)c1` (centres undefined) stands 11.7%; under `COC(=O)c1cccnc1NC(=S)NC(C)C`, 5.1%; under `CC(C)NC(=O)NC(=O)CSc1nnc(-c2ccccc2F)n1N`, 1.8%. In the case of `CCN1CC(CN(C)Cc2nc(-c3ccc(Cl)cc3)no2)CC1=O` (centres undefined), the activation is -3.9%. Under `Cc1ccccc1-c1n[nH]c(=S)n1C` stands 3.3%; under `Cc1ccc(NC(=O)CC2C(=O)N(Cc3ccccc3)C(=S)N2NC(=O)c2cccc(F)c2)c(C)c1` (centres undefined), -0.5%.

With `O=C(O)Cc1sc(-c2ccccc2)nc1-c1cccs1`, the activation was 28.9% (active). The same measure for `CCOc1cc(C2C(C(=O)OC(C)C)=C(C)NC3=C2C(=O)CCC3)cc([N+](=O)[O-])c1O` (centres undefined): -1%; for `Cn1c(CO)cnc1SCc1ccccc1`: 6.4%; for `Cc1nn(CC(=O)NCc2ccccn2)c(C)c1[N+](=O)[O-]`: 5.4%. As for `O=C1CN(C(=O)COC(=O)c2cnc(Cl)c(Cl)c2)c2ccccc2N1`, the activation was 8.3%. Under `CCc1nc2ccccc2c(C(=O)OC2CCCCC2=O)c1C` (centres undefined) stands 12.2%. With `O=C(COc1cccc2ccccc12)Nc1cc(S(=O)(=O)N2CCOCC2)ccc1N1CCOCC1`, the activation was 5.6%.

On to `COc1ccc(NS(=O)(=O)c2ccc(O)c(C(=O)OCC(=O)NC3CCCCC3)c2)cc1`, for which the activation is 4.7%.

In the case of `CCOC(=O)C1CCN(C(=O)Cn2cc(C#N)c3ccccc32)CC1`, the activation is -2.2%. For `CCn1ccnc1CN(C)Cc1nc(-c2ccc3c(c2)OCO3)no1`, the activation is 3.8%. For the molecule `COc1cc(C2CC(=O)N3CN(Cc4ccccc4)CSC3=C2C#N)ccc1OCc1ccccc1` (centres undefined), the activation is 19% (active). Turning to `CCN(CC)c1ccc(C(=O)N/N=C(\C)c2cccc(OC)c2)cc1`, the activation was 9.4%. Regarding `COc1cccc(NC(=S)NCc2ccco2)c1`, the activation was -2.7%. On to `O=C(CSc1nc2c(cnn2-c2ccc(F)cc2)c(=O)[nH]1)N1CCCCCC1`, for which the activation is 1.2%. The same measure for `CCCOc1ccc(C2C(C(=O)c3ccc(C)o3)=C(O)C(=O)N2CCCn2ccnc2)cc1` (centres undefined): 25.1% (active); for `COc1ccc(NS(=O)(=O)c2cc(NC(=O)CC(=O)c3ccc([N+](=O)[O-])cc3)ccc2C)cc1`: 2.2%. Under `O=C(O)Cc1sc(-c2ccc(C(=O)O)cc2)nc1-c1ccccc1` stands 12.4%.

For the molecule `Cc1cc(C)c2cc(CN(Cc3nnnn3Cc3ccc(F)cc3)C3CCCC3)c(=O)[nH]c2c1`, the activation is 2.6%. The same measure for `O=C(Cc1cc(=O)[nH][nH]1)N/N=C/c1ccccc1[N+](=O)[O-]`: 1.6%. Under `O=C(O)/C=C\C(=O)Nc1ccc(OCc2ccccc2)cc1` stands 5.5%; under `COc1ccc2c(Cl)c(C(=O)NCc3ccco3)sc2c1`, -0.6%. Regarding `Cn1c(-c2sc3cc(C(F)(F)F)cnc3c2-c2ccccc2)n[nH]c1=S`, the activation is 36.3% (active). Consider `COC(=O)c1[nH]c2ccc(Br)cc2c1NC(=O)Oc1ccccc1`, for which the activation is 20.2% (active).

`COC(=O)c1c(C)[nH]c(C)c1-c1ccc([N+](=O)[O-])cc1`: the activation was -0.7%.

As for `CC1(C)C(C=C(Cl)Cl)C1C(=O)N(Cc1ccc(Cl)cc1)C1CCS(=O)(=O)C1` (centres undefined), the activation is 1.5%. Under `Cc1ccc(C(=O)Nc2nnc(-c3cccs3)s2)cc1C` stands 21.8% (active). The same measure for `S=C(NN=C1CCN(Cc2ccccc2)CC1)NC1CCCCC1`: -1.7%; for `COCCCNC(=S)NNC(=O)C(O)(c1ccccc1)c1ccccc1`: -2.3%; for `Cc1n[nH]c(=S)n1/N=C/c1ccc(Br)o1`: 7.5%. On to `CCN1CCN(c2cc3nc(C)n(Cc4ccccc4)c(=O)c3cc2NC(=O)c2ccccc2F)CC1`, for which the activation was 3.9%. The same measure for `CC(Sc1nncn1C)C(=O)Nc1cc(C(F)(F)F)ccc1N1CCOCC1` (centres undefined): -2.1%; for `Cc1ccc(C(=O)Oc2coc(CSc3nnc(NC(=O)c4cccs4)s3)cc2=O)cc1C`: -0.6%. For the molecule `C=CCN(CC=C)CCOc1ccccc1[N+](=O)[O-]`, the activation was 2.5%. Turning to `Cc1ccc(Cc2cnc(NC(=O)/C(C#N)=C/c3ccc(-c4cccc([N+](=O)[O-])c4)o3)s2)cc1`, the activation was 2.6%. For the molecule `COc1cc2c(cc1OC)C(=O)NCC(C)(C)O2`, the activation is 9.4%. The same measure for `CC(=O)c1ccc(S(=O)(=O)N2CCN(c3nc4c(C)c(C)ccc4cc3C#N)CC2)cc1`: 27.9% (active); for `Cn1c(-c2sccc2OCc2cccc(C(F)(F)F)c2)n[nH]c1=S`: 2.2%; for `Nc1nc(SCC(=O)NCCN2CCOCC2)nc2sc3c(c12)CCC3`: 6%. The same measure for `COC(=O)c1cc(OC)ccc1-c1ccc(OC)cc1`: 9.8%; for `CC(=O)c1ccc(-n2nnnc2SCC(=O)N2CCN(C(=O)c3ccco3)CC2)cc1`: 0.3%. As to `O=c1c2sccc2nc(SCc2cc(=O)n3ccccc3n2)n1-c1ccc(Br)cc1`, the activation was 3%. The same measure for `c1csc(-c2nnc(COc3ccc4c(c3)OCO4)o2)c1`: 0.1%; for `CCn1c(=O)cc(SCC(=O)NCCC2=CCCCC2)c2ccccc21`: 13.8%. Regarding `COc1ccc(/C=C/C2=CC(C)(C)NC(=S)N2)c(OC)c1`, the activation is -5.6%.

Consider `COc1ccccc1C1/C(=C(/O)c2ccc(C)cc2)C(=O)C(=O)N1Cc1ccco1` (centres undefined), for which the activation is 10.8%. With `O=C(Nc1ccccc1Cl)c1ccccc1S(=O)(=O)c1ccccc1[N+](=O)[O-]`, the activation is 2.9%. The same measure for `CCOc1ccc(S(=O)(=O)Nc2ccncc2)c(C)c1C`: 7.6%; for `COc1ccc(/C(O)=C2\C(=O)C(=O)N(Cc3ccco3)C2c2ccc(OC)cc2OC)cc1` (centres undefined): 2%.
